# Screening data (PubChem BioAssay)
# CYP2C19 act: human CYP2C19 activators, primary screen, biochemical, luminescence | Cytochrome P450 2C19 (Homo sapiens), P33261 | recombinant CYP2C19, luciferin-H EGE luminescence; hits give high values; 0 = fully inhibited enzyme, 1 = untreated enzyme | activation factor at 5 µM | 96,000 tested, under 10 active | AID 1025, 2008;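 active means activation factor of at least 2 at 5 µM in the primary screen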;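 further: 0 = wells with 2.5 mM tranylcypromine and 1 = vehicle-only wells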
# MRP resist rev: reversal of MRP1-mediated doxorubicin resistance, primary screen, H69AR cells, doxorubicin co-treatment; differential viability (reversal), % at 10 µM; 0.04% of 85,000 active; H69AR cells + 2 uM doxorubicin, CellTiter-Glo, 72 h;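 active means viability drop by adding the cancer drug above about 55%, with treated viability meeting a 40% cutoff, limit read from the data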;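 further: viability without doxorubicin minus viability with 2 µM doxorubicin for each compound; larger differential means the compound sensitizes cells more to doxorubicin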
# MRP-1 activ: H69AR viability gain despite doxorubicin, primary screen, MRP-1 activator project, H69AR cells, CellTiter-Glo; viability rescue; viability increase, % at 10 µM; 0.61% of 140,000 active; AID 799, 2007;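 active means viability gain under doxorubicin at or above a set limit, the compound median plus 3 SD, cut at about 4.7% in these data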;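 further: MRP-1 overexpressing cells given doxorubicin 25 µM after compound pretreatment; 18-22 h compound pretreatment then 72 h with doxorubicin before readout; 0% = doxorubicin-only wells and 100% = vehicle-treated cells without doxorubicin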
# CYP2C9 act: human CYP2C9 activators, primary screen, biochemical, luminescence | recombinant CYP2C9, luciferin-H conversion; hits give high values; factor 1 = untreated enzyme, 0 = blocked | activation factor at 5 µM | 1.4% of 96,000 active;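 active means activation factor of 2 or more for CYP2C9 at a 5 µM dose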;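 further: 0 = sulfaphenazole-blocked wells and 1 = vehicle-only wells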
# Target sequence (P11712 whole entry, looked up): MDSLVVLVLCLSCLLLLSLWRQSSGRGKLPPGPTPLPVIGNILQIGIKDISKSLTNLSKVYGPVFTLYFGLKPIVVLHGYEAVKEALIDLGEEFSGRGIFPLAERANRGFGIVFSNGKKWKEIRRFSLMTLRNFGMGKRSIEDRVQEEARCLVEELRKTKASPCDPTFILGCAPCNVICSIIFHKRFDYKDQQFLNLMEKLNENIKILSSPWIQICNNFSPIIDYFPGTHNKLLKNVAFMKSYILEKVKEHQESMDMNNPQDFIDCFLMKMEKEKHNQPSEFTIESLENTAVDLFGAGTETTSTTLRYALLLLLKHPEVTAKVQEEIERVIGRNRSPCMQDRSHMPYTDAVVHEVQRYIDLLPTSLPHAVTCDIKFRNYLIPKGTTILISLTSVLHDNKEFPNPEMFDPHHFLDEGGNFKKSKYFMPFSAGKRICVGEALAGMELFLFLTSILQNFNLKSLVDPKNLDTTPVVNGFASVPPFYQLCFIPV
# CYP2C19 inh: blockers of cytochrome P450 2C19 activity – biochemical, luminescence, ADME assay, primary screen. P33261. CYP2C19 Supersomes, luciferin-H EGE luminescence, 30 min. inhibition, % at 5 µM. 21% of 96,000 active. AID 778, 2007;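 active means CYP2C19 inhibition above a set limit at 5 µM in the primary screen, cut at about 50% in these data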;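 further: plate controls were negative control wells for no effect and 2.5 mM tranylcypromine positive control for full effect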
# CYP2C9 inhib: blockers of cytochrome P450 2C9 activity – biochemical, luminescence, ADME assay, primary screen; P11712; CYP2C9 Supersomes, luciferin-H conversion; inhibition, % at 5 µM; 20% of 96,000 active;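 active means blocking of liver enzyme CYP2C9 beyond about 50% at 5 µM, limit read from the data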
# Numbers without * were called inactive; · = no result shown. Sampled rows, rich in hits. Any-hit rate of the full collection: about 21%.
SMILES,CYP2C19 act,MRP resist rev,MRP-1 activ,CYP2C9 act,CYP2C19 inh,CYP2C9 inhib
COc1cc(C(=O)N2CCCN(c3nc4cc(C)ccc4cc3C#N)CC2)cc(OC)c1OC,0.8,-6,·,0.8,22,22
O=C(Cn1cnc2c(nnn2-c2ccccc2)c1=O)NCc1ccco1,1.1,·,-3,1.8,-6,-83
CCOc1ccc(N(CC(=O)NC2CCCC2)C(=O)CCC(=O)Nc2ccccn2)cc1,0.7,16,-1,0.9,29,11
CC(C)C(c1nnnn1C1CCCCC1)N1CCN(c2ncccn2)CC1 (stereo not drawn),0.7,-3,-3,0.4,27,60*
CCC(CC)c1nnc(NC(=O)c2cc(C(=O)OC)cc([N+](=O)[O-])c2)s1,·,·,1,·,·,·
CC1=C(C(=O)OCc2ccccc2)C(c2ccc(C)o2)C2=C(CCCC2=O)N1 (stereo not drawn),0.3,19,0,0.3,69*,70*
Cn1c(SCc2c(Cl)cccc2Cl)nnc1-c1cccs1,0,-10,-1,0.2,98*,76*
Cc1cc(C(=O)OCC(=O)N(C)C2CCS(=O)(=O)C2)c(C)n1-c1ccccc1 (stereo not drawn),0.8,-16,-3,0.9,22,7
CCCCN(C(=O)NC(=O)Nc1ccccc1C)S(C)(=O)=O,0.7,9,-3,0.5,27,53*
CCOC(=O)c1cccc(Nc2nc(C)cc(C)n2)c1,0.8,13,0,0.9,16,14
CCOC(=O)N1CCN(C(=O)c2ccc(CN(c3ccccc3)S(C)(=O)=O)cc2)CC1,0.8,-9,-1,0.5,24,54*
O=C(c1ccc(Oc2ccccc2)cc1)c1nc2c(n1O)CCCC2,0.8,21,-1,0.3,16,67*
COc1ccc(S(=O)(=O)N(CCc2ccccc2)CC(=O)O)cc1,0.5,10,-2,0.4,53*,65*
COc1ccccc1-c1nc(C#N)c(N2CCN(c3ccccc3)CC2)o1,0.2,2,0,1,80*,0
Cc1nnc2sc(-c3cc4ccccc4o3)nn12,·,2,·,·,·,·
COc1cc(-c2nc3cnccn3c2Nc2c(C)cccc2C)ccc1O,0,-5,-2,0.5,99*,53*
Cc1ccc(NC(=S)NNC(=O)c2nn(C)cc2Cl)cc1,0.6,·,1,0.9,41,9
CCCC(=O)NNc1c2ccccc2nc2ccccc12,·,·,0,·,·,·
CCCCn1c(=O)c(CCC(=O)OCC(=O)Nc2cccc3ccccc23)nc2ccccc21,·,·,-3,·,·,·
Cc1cccc(NCCNc2cccc(C)c2)c1,0.5,-12,-4,0.9,47,6
CCN(CC)S(=O)(=O)c1ccc(N2CCOCC2)c(NC(=O)C(=O)c2c(-c3ccccc3)cc3ccccn23)c1,0.7,-4,-4,0.1,29,86*
COc1ccc(Cl)cc1S(=O)(=O)NCc1cccs1,0,-15,-1,2.5*,97*,-149
Cc1[nH]n(CCC#N)c(=O)c1CC(=O)N1CCN(c2ccccc2)CC1,1.1,9,-2,1.3,-14,-26
CSCC[C@H](NC(=O)OC(C)(C)C)c1nnc(SCC=C(C)C)o1,0.5,-4,1,0.4,51*,57*
Cc1[nH]c2ccccc2c(=O)c1SC(F)(F)C(F)C(F)(F)F (stereo not drawn),0.4,-2,-4,0.8,58*,22
Nc1cc(=O)[nH]c(SCc2nc3ccccc3n2Cc2ccccc2)n1,0.5,-1,-4,0.2,47,82*
Cc1[nH]nc2c1C(c1ccc3c(c1)OCO3)C(C#N)=C(N)O2 (stereo not drawn),0.4,12,0,0.4,60*,57*
Cc1cnc(C(=O)OCC(=O)Nc2ccc(C)c(S(=O)(=O)N3CCCCC3)c2)cn1,·,·,-1,·,·,·
